# IP6K1 inh = inhibitors of human IP6K1; IP6K1 kinase, ADP-Glo luminescence, 2 h; stronger effect = lower value; activity change, % (series mostly up to about 58 µM); 0.81% of 140,000 active; in the data active = activity change below about -25%; also: % is scaled to controls: 0 for no effect and ±100 for the full control effect
# Target sequence (Q92551 whole entry, looked up): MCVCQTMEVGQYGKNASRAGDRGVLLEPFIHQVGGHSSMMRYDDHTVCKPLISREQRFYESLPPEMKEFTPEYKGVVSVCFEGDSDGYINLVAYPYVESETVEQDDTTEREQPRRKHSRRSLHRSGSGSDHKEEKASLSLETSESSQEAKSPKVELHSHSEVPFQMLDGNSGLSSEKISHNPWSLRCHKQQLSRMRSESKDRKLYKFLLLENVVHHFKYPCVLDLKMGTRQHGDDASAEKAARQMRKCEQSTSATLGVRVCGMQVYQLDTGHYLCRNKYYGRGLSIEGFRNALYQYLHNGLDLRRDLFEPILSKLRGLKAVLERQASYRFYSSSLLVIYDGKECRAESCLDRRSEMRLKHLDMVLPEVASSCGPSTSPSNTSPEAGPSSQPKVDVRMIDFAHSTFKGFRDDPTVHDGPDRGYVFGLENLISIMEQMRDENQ
#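 ADP-Glo luminescence measures ADP made by human IP6K1 during a 2 h RT reaction with ATP/IP6 (mix at 1.3 mM/130 uM); top library doses 57.5 and 19.1 uM final.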
# KDM5B inhibitor = blocks human KDM5B histone demethylase activity | 2.6% of 220,000 active | KDM5B demethylase, FDH-coupled NADH fluorescence (FDH is formaldehyde dehydrogenase) | Potency, µM (highest dose often 57.7 µM), hits mostly inhibitors | AID 1347165; active = well fitted inhibition curve with a large enough effect; inconclusive = small, poorly fitted or top-dose-only effect; inactive = no such curve, though single readings can be large or run the other way; also: potency is read from the fitted curve at half-maximal effect; 0% is about no effect; nearly all actives have a fitted effect of over 70% in size
#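 Compound dilutions met 200 nM (final) KDM5BΔAP for 10 min at room temperature before substrate addition. The substrate mix held 12.5 µM H3K4me3 with cofactors 25 µM α-ketoglutarate and 50 µM Fe²⁺. NADH signal gain over 30 min defined activity.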
# * hit, by the source's call; i = inactive; ? = inconclusive; . = no result shown. This is a sample that favours compounds with a hit; in the whole collection about 2.7% have one here.
SMILES,IP6K1 inh,KDM5B inhibitor
CCCc1cc(C(=O)N2CCC3(CC2)CN(C(C)CCC)C(=O)O3)n[nH]1 (stereo unspecified),10,28µM*
CN(C)CCCNc1nc(-c2ccc(Cl)cc2)c(CC(=O)O)s1,.,i
O=C(NCC(F)(F)F)c1ccc2c(c1)C1(CCN(CC3CC3)C1)CN2Cc1ccccc1 (stereo unspecified),19,20µM*
O=C1CN(C(=O)CCC(=O)N2CCc3c(nc4cc(-c5ccccc5)[nH]n4c3=O)C2)c2ccccc2N1,5,28µM*
COc1ccc(N2CC3CCC(C2)N3Cc2cccs2)cc1,0,?
Cc1cc(C)cc(NS(=O)(=O)c2cc(-c3cnc(C)o3)ccc2C)c1,.,i
COc1cccc(C(=O)NC2CCN(c3nc4ncccc4o3)C2)c1 (stereo unspecified),13,.
O=C(N1CCCC1)C1(CCO)CCN(c2ncccn2)C1 (stereo unspecified),-7,28µM*
CSc1ccc(-c2noc(C3CCCN(S(=O)(=O)c4cccs4)C3)n2)cc1 (stereo unspecified),.,i
O=C1NCCN2CC3(CCN(C(=O)c4ccco4)CC3)CC12 (stereo unspecified),-10,28µM*
CC1(CNc2ccccc2)COc2ccc(C(=O)NCCOc3ccccc3)cc2N1 (stereo unspecified),-12,28µM*
Cc1nn(-c2ccccc2)c2c1C(C(C)C)N(C1CCCN(C(=O)c3ccc(C(F)(F)F)cc3)C1)C2=O (stereo unspecified),-3,.
COCCNC(=O)c1ccc2c(c1)N(C)C(CC(=O)NC(C)C)CO2 (stereo unspecified),11,20µM*
CCCCN(Cc1ccco1)C(=O)Cn1ncc2c([nH]c3ccccc32)c1=O,17,?
N#Cc1cccnc1N1CCCC(CO)(Cc2ccc(F)cc2F)C1 (stereo unspecified),6,?
O=C(O)CCCCCCCCCCCC(=O)O,.,i
COc1ccc(CCC(=O)N[C@@H]2CN(c3ncccn3)C[C@H]2CO)cc1,13,22µM*
CCCOC(=O)c1[nH]c2c(c1C)C(=O)CCC2,.,i
O=C(NCc1csc(-c2cnccn2)n1)C1NCCc2[nH]cnc21 (stereo unspecified),18,25µM*
O=C(Cn1ccc(=O)[nH]c1=O)NC(c1ccc(F)cc1)c1cccs1 (stereo unspecified),.,i
Cc1nc(CN2C[C@H](C(=O)NCCOc3ccccc3)C[C@@H]2c2ccc(F)cc2)cs1,-3,?
O=C(NCCc1ccc(F)cc1)C1CCCN(c2nccc(Nc3ccccc3F)n2)C1 (stereo unspecified),1,.
O=C(/C=C/c1ccccc1Cl)Nc1ccccc1-c1ccccc1,.,i
COc1cc(Cl)ccc1C(=O)N[C@@H]1CN(S(C)(=O)=O)C[C@H]1CN(C)C,22,i
CC(=O)N1Cc2ccccc2CC2(CCCN(CC3CCNC3)C2)C1 (stereo unspecified),1,25µM*
SMILES,IP6K1 inh,KDM5B inhibitor
O=C(NCc1nnnn1-c1ccccc1)C1NCCc2[nH]cnc21 (stereo unspecified),31,i
CCn1cc(CN2CCN(C(=O)c3ccco3)CC2)ccc1=O,-4,i
CCCCOC(=O)COc1ccc2c(=O)c(-c3ccccc3OC)coc2c1,.,i
COCCNc1ncccc1-c1noc([C@@H]2CCCN2Cc2ccco2)n1,-6,28µM*
O=C(OCc1ccc(Cl)cc1)c1cnc2ccccc2n1,.,i
NC(=O)c1ccc(NC(=O)c2ccc(Cl)c(S(=O)(=O)N3CCc4ccccc4C3)c2)cc1,.,i
COc1ccc(OCC(O)CN2CCC(=O)N(Cc3ccccc3)Cc3cc4c(cc32)OCO4)cc1 (stereo unspecified),12,.
Cc1ccccc1NC(=O)COC(=O)COc1ccccc1,.,i
COc1ccc(C(=O)N[C@@H]2CN(c3ccccn3)C[C@H]2CN(C)C)c(OC)c1,23,28µM*
COc1ccc(CNC(=O)C2CCN(c3nccc(Nc4ccc(C)cc4)n3)CC2)cc1,0,.
COc1ccc(CNC(=O)c2ccc3c(c2)N(C(=O)c2ccc(F)cc2)CC3)cc1OC,-2,i
CCCNC(=O)N1CC[C@@H](CC(=O)O)[C@@H](CC2=NCCc3cc(OC)ccc32)C1,18,?
CC(=O)N1CC(CO)C2(CCN(Cc3cccc(C#N)c3)CC2)C1 (stereo unspecified),6,i
CC1(C(=O)NCc2cnccn2)CCCc2cnc(NCc3ccccc3)nc21 (stereo unspecified),-2,i
Cn1c(=O)n(CC(=O)NCc2nnc3n2CCCCC3)c2ccccc21,.,i
Cc1noc(C)c1-c1cc(-c2cccc3cc[nH]c23)cn2cncc12,-15,?
CCOc1ccc(-c2cc3c(=O)n(CCNC(=O)c4cnccn4)ccn3n2)cc1,-10,25µM*

# Screening results deposited in PubChem by National Center for Advancing Translational Sciences (NCATS).
